Assay [1] has as its target Glucocorticoid receptor (Homo sapiens) (UniProt P04150). The assay can be described thus: qHTS assay for small molecule agonists of glucocorticoid receptor signaling (AID 588532; active = well fitted curve in the direction sought with a large enough effect in the signal ratio, with a control signal flat; the % refers to the signal ratio;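 note: 100% = dexamethasone at 0.1 µM and 0% = DMSO only wells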). The note with it: HeLa MMTV-bla, beta-lactamase ratio, agonist, 18 h; stronger effect = higher value; percent of dexamethasone control, DMSO zero. In short, it runs like this: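 Stimulation of a glucocorticoid response element-driven beta-lactamase gene was measured in HeLa cells. Responses were scaled between DMSO basal and 0.1 uM dexamethasone, then fitted for half-maximal stimulation.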

The target is the same in assay [2]. The assay can be described thus: qHTS assay for small molecule antagonists of glucocorticoid receptor signaling (AID 588533; active = well fitted inhibition curve with a large enough effect in the signal ratio, with a control signal flat, not every such curve was filed as active; the % refers to the signal ratio;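 note: cells stimulated with 2 nM dexamethasone as agonist; % is set by controls: 0 for no effect and ±100 for the full control effect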). The note with it: HeLa MMTV-bla, GRE beta-lactamase ratio, antagonist mode, 18 h; series mostly up to 76.8 µM. Put shortly:
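Antagonist-mode qHTS: compound titrations added to GRE-bla HeLa cells, then dexamethasone 2 nM final; 18 h, 37 C. CCF4 FRET fluorescence normalized to dexamethasone and DMSO; IC50 from Hill fit.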

Assay [3] deals with Peroxisome proliferator-activated receptor gamma (Homo sapiens) (UniProt P37231). The assay can be described thus: qHTS assay for small molecule agonists of peroxisome proliferator-activated receptor gamma signaling (AID 588536; active = well fitted curve in the direction sought with a large enough effect in the signal ratio, with a control signal flat, not every such curve was filed as active; the % refers to the signal ratio;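 note: 0% = DMSO basal wells and 100% = rosiglitazone at 2 µM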). The settings on record: HEK293 PPARg-UAS-bla, beta-lactamase ratio, 16 h, percent of rosiglitazone response, DMSO as zero; series mostly up to 76.7 µM. Put shortly:
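Cells were plated and held 6–6.5 h at 37 C, then compounds were added as a titration series. After a further 16 h, CCF4 dye was loaded for 2 h at room temperature and emission at 460/530 nm recorded.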

Assay [4] shares this target. The assay can be described thus: qHTS assay for small molecule antagonists of peroxisome proliferator-activated receptor gamma signaling (AID 588537; active = well fitted inhibition curve with a large enough effect in the signal ratio, with a control signal flat, not every such curve was filed as active; the % refers to the signal ratio;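 note: reporter cells co-stimulated with 50 nM rosiglitazone agonist during compound treatment; % of control where 0% means no effect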). The settings on record: HEK293 PPARg-UAS-bla, beta-lactamase ratio, antagonist mode; series mostly up to 76.8 µM. Put shortly:
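HEK293 cells, PPAR-gamma-UAS-bla, 3000/well. Pre-incubation 6-6.5 h, 37 C. Compound titration with rosiglitazone 50 nM final, 16 h. CCF4 dye, 2 h RT, dual-emission fluorescence.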

For assay [5], the target named is Vitamin D3 receptor (Homo sapiens) (UniProt P11473). The assay can be described thus: qHTS assay for small molecule agonists of vitamin D receptor signaling (AID 588543; calls by dose curve;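 note: 0% = DMSO basal and 100% = reference agonist control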). The settings on record: HEK293T VDR-UAS-bla, beta-lactamase ratio, 16 h; series mostly up to 76.8 µM. In short, it runs like this:
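Measured: β-lactamase reporter activity (CCF4, 405 nm excitation, 460/530 nm emission) in HEK293T VDR-UAS-bla cells after 16 h compound exposure at 37 °C. Normalization against 50 nM 1α,25-dihydroxyvitamin D3 and DMSO; Hill-fit EC50.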

In assay [6] the target is Thyroid hormone receptor beta (Homo sapiens) (UniProt P10828). The assay can be described thus: qHTS assay for small molecule agonists of thyroid hormone receptor beta signaling (AID 588545; calls by dose curve). The settings on record: TR-UAS-bla GripTite HEK 293, beta-lactamase ratio, agonist mode, 18 h; series mostly up to 76.7 µM. Put shortly: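 Agonist-mode beta-lactamase reporter assay, HEK 293 cells, 2% charcoal/dextran FBS; cells plated 4 hrs, compound 18 hrs at 37 C, CCF4 2 hrs RT. Normalized to 10 nM T3 (100%) and DMSO (0%); Hill fit gives EC50, efficacy.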
Chain of Thyroid hormone receptor beta (Homo sapiens) (P10828 whole entry, looked up): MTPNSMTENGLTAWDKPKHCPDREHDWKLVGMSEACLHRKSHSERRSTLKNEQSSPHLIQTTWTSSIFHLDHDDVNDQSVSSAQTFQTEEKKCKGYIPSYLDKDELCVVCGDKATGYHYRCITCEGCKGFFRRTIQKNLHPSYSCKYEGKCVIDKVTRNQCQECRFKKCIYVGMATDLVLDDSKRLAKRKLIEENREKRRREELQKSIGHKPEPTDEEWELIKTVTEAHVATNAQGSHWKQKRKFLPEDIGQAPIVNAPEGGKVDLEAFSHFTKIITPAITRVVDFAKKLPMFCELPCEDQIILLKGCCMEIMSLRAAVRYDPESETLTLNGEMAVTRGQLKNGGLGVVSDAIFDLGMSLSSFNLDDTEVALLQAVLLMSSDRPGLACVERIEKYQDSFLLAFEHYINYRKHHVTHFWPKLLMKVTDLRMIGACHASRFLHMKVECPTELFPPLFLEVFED

A short description of assay [7]: qHTS assay for environmental chemicals that activate the Aryl hydrocarbon Receptor (AhR) signaling pathway (AID 651777). Note: % of control where 0% means no effect; nearly all actives have a fitted effect of over 15% in size. The note with it: 1A2-DRE human hepatoma cells, luciferase, 24 h; activation: stronger effect = higher value. In short, it runs like this:
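Concentration–response screening used 1,200 1A2-DRE cells per well, 24 hr compound exposure (37 C, 5% CO2), and One-Glo luminescence as the AhR-driven CYP1A2 reporter signal.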

The target of assay [8] is Peroxisome proliferator-activated receptor alpha (Homo sapiens) (UniProt Q07869). The assay can be described thus: qHTS assay for small molecule agonists of the peroxisome proliferator-activated receptor alpha (PPARalpha) signaling pathway (AID 651778). Note: % of control where 0% means no effect. The settings on record: PathHunter PPARalpha complementation, chemiluminescence, 6 h; max response: stronger effect = higher value. In short, it runs like this: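 Cells plated at 2,000/well and held overnight at 37 C, 5% CO2, then compound added by pin tool for 6 hr; after PathHunter detection reagent and 60 min at room temperature, chemiluminescence from enzyme complementation was read.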
Chain of Peroxisome proliferator-activated receptor alpha (Homo sapiens) (Q07869 whole entry, looked up): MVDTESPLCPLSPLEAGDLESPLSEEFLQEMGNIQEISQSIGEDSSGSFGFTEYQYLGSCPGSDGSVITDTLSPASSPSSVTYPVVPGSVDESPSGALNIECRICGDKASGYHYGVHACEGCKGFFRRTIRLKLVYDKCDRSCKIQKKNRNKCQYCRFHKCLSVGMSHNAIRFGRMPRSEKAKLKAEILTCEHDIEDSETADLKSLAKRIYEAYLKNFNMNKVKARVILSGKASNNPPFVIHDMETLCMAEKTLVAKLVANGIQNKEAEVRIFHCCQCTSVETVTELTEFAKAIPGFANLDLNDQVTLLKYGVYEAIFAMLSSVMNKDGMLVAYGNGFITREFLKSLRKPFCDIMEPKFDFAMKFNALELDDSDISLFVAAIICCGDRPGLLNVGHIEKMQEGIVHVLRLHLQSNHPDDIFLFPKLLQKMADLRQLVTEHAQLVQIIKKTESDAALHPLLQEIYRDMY

Assay [9] in a line: qHTS assay for small molecule agonists of the antioxidant response element (ARE) signaling pathway measured by Nrf2-dependant transcriptional activity (AID 720636; active = well fitted curve in the direction sought with a large enough effect in the repeat runs; an effect the other way counts as inactive or inconclusive; note: % of control where 0% means no effect). The settings on record: ARE-luc HepG2, Nrf2 luciferase reporter, 16 h; series mostly up to 92.4 µM. In short, it runs like this: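 Attachment 6 hr at 37 C, then compound versus DMSO vehicle for 16 hr in ARE-luc HepG2 cells (1% dialyzed FBS); luminescence recorded 30 min after ONE-Glo addition at room temperature.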

A short description of assay [10]: qHTS assay for small molecule agonists of the antioxidant response element (ARE) signaling pathway measured by Nrf2-dependant transcriptional activity - cell viability counter screen (AID 720653; active = well fitted curve in the direction sought with a large enough effect in the repeat runs; an effect the other way counts as inactive or inconclusive; note: % is set by controls: 0 for no effect and ±100 for the full control effect). The note with it: ARE-bla HepG2 viability, CellTiter-Glo ATP luminescence, 16 h; max response: stronger effect = lower value. In short, it runs like this: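 ARE-bla HepG2 cells (2,000/well) rested 5 hrs at 37C/5% CO2, then exposed to compounds in DMSO for 16 hrs. Viability was read in the same wells as intracellular ATP by luminescence, 30 min at room temperature after reagent addition.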

The nature of assay [11]: qHTS assay for cell viability of HEK293 cells (AID 743288). Note: % is set by controls: 0 for no effect and ±100 for the full control effect; nearly all actives have a fitted effect of over 50% in size. The note with it: ATP luminescence (CellTiter-Glo), 18 h; max response: stronger effect = lower value. In short, it runs like this:
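HEK293, 18 h, 37 C, ATP luminescence. Cells at 2,000/well were allowed at least 5 h to settle before dosing; CellTiter-Glo developed 30 min at RT.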

Assay [12] in a line: qHTS assay for small molecule antagonists of peroxisome proliferator-activated receptor delta signaling (AID 588535).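 Note: cells co-treated with a PPAR-delta agonist as stimulator during compound exposure.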 The settings on record: HEK293T PPARd-UAS-bla, beta-lactamase FRET ratio, 18 h; 460 nm channel. Put shortly:
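Compounds tested in titration on PPAR-delta-UAS-bla HEK293T cells grown in charcoal/dextran-stripped serum (2%); beta-lactamase activity read via CCF4 emission at 460 and 530 nm.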

The nature of assay [13]: qHTS assay for small molecule antagonists of retinoid X receptor alpha signaling (AID 588546; active = well fitted inhibition curve with a large enough effect in the signal ratio, with a control signal flat, not every such curve was filed as active; the % refers to the signal ratio;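 note: cells stimulated with 9-cis-retinoic acid as agonist; % is set by controls: 0 for no effect and ±100 for the full control effect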). The note with it: HEK293T RXRa-UAS-bla, beta-lactamase ratio, antagonist mode; measured here: W530 green channel, cytotoxicity proxy. In short, it runs like this:
(§1)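 Beta-lactamase reporter inhibition, read as CCF4 fluorescence ratio (ex 405, em 460/530 nm) after 2 h at RT. HEK293T UAS-bla cells, 2500/well, were stimulated with 9-cis-RA at 500 or 100 nM final alongside test compound for 18 h at 37 C.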

For assay [14], the target named is Retinoic acid receptor RXR-alpha (Homo sapiens) (UniProt P19793). The description is as above. The note with it: HEK293T RXRa-UAS-bla, beta-lactamase ratio, antagonist mode. In short, it runs like this:
as §1

Assay [15] can be described thus: qHTS assay for small molecule activators of the p53 signaling pathway (AID 651743; active = well fitted activation curve with a large enough effect in the signal ratio, not every such curve was filed as active; the % refers to the signal ratio; note: % of control where 0% means no effect). The note with it: HCT-116 p53RE-bla, beta-lactamase FRET ratio, 16 h; activation: stronger effect = higher value. Put shortly: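 Here HCT-116 cells with an integrated p53-responsive beta-lactamase gene were incubated with compounds (16 hours, 37 C) after a 5-hour plating period; beta-lactamase activity was detected as fluorescence intensity via B/G FRET substrate.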

Assay [16] in a line: qHTS assay for small molecule activators of the nuclear factor-kappa B (NF-kB) signaling pathway (AID 651749; active = well fitted activation curve with a large enough effect in the signal ratio; the % refers to the signal ratio; note: % of control where 0% means no effect). The note with it: NF-kB-bla ME-180 cells, beta-lactamase FRET ratio, 16 h; activation: stronger effect = higher value. In short, it runs like this: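 Beta-lactamase reporter expression, controlled by NF-kB response elements in ME-180 cells, was quantified fluorometrically via FRET disruption; cells at 2,000/well had been incubated with 23 nL test compound for 16 hr.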

Assay [17] in a line: qHTS assay for cell viability of the p53RE-bla HCT-116 cell line (AID 743292). Note: % is set by controls: 0 for no effect and ±100 for the full control effect; nearly all actives have a fitted effect of over 55% in size. The note with it: p53RE-bla HCT-116 viability, ATP luminescence, 16 h; series mostly up to 95 µM. Put shortly:
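Compound-exposed HCT-116 (p53RE-bla) cells, 4,000 per well, were kept 16 h at 37 C following a 5 h preincubation. Cell number was estimated from total ATP by CellTiter-Glo luminescence read after 30 min at room temperature.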

For assay [18], the target named is Nuclear receptor subfamily 1 group I member 2 (Rattus norvegicus) (UniProt Q9R1A7). The assay can be described thus: qHTS assay for small molecule activators of the rat pregnane X receptor (rPXR) signaling pathway (AID 651751; call rule not given here; note: 0% is about no effect). The note with it: rPXR reporter cells, luciferase (One-Glo), 24 h.
Chain of Nuclear receptor subfamily 1 group I member 2 (Rattus norvegicus) (Q9R1A7 whole entry, looked up): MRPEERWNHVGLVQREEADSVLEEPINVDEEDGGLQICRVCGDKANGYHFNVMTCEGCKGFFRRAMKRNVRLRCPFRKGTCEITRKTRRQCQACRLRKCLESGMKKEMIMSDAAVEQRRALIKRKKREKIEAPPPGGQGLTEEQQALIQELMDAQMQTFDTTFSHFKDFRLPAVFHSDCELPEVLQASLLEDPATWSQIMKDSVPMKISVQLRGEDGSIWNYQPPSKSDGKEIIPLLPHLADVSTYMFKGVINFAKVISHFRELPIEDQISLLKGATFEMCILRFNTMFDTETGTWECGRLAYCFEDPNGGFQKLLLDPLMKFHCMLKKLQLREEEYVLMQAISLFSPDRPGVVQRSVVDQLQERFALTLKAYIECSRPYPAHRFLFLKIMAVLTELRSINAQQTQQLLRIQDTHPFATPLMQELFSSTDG
Assay [19] in a line: qHTS assay for small molecule agonists of retinoid X receptor alpha signaling (AID 588544). The note with it: HEK293T RXRa-UAS-bla, beta-lactamase reporter, 18 h; 530 nm emission.
Assay [20] is described as follows: qHTS assay for small molecule activators of the human pregnane X receptor (PXR) signaling pathway (AID 720659; call rule not given here; note: 0% is about no effect). The settings on record: DPX-2 HepG2 CYP3A4-luciferase, 24 h; series mostly up to 92.3 µM.

Molecules are shown by their SMILES. Inconclusive results are not listed. Activity calls are given as the source filed them. Unless noted, calls come from the whole dose curve; as a rule, active = well fitted curve in the direction sought with a large enough effect; inconclusive = small, poorly fitted or top-dose-only effect, or another doubt; inactive = no such curve, though single readings can be large; an effect the other way counts as inactive or inconclusive.

We go through six compounds from PubChem BioAssay (NCATS).

Chain of Peroxisome proliferator-activated receptor gamma (Homo sapiens) (P37231 whole entry, looked up): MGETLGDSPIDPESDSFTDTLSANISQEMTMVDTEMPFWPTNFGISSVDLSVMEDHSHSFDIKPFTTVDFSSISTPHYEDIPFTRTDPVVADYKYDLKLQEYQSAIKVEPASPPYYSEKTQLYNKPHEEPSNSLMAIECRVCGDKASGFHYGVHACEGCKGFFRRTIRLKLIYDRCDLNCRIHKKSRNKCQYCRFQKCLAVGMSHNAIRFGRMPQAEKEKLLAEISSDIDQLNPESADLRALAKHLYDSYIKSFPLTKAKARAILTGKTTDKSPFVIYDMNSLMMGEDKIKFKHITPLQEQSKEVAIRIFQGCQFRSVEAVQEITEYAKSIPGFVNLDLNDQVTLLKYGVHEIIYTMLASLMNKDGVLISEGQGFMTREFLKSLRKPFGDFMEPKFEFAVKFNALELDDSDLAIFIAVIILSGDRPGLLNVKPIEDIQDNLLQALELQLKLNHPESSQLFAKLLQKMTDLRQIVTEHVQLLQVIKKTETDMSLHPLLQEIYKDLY
Chain of Glucocorticoid receptor (Homo sapiens) (P04150 whole entry, looked up): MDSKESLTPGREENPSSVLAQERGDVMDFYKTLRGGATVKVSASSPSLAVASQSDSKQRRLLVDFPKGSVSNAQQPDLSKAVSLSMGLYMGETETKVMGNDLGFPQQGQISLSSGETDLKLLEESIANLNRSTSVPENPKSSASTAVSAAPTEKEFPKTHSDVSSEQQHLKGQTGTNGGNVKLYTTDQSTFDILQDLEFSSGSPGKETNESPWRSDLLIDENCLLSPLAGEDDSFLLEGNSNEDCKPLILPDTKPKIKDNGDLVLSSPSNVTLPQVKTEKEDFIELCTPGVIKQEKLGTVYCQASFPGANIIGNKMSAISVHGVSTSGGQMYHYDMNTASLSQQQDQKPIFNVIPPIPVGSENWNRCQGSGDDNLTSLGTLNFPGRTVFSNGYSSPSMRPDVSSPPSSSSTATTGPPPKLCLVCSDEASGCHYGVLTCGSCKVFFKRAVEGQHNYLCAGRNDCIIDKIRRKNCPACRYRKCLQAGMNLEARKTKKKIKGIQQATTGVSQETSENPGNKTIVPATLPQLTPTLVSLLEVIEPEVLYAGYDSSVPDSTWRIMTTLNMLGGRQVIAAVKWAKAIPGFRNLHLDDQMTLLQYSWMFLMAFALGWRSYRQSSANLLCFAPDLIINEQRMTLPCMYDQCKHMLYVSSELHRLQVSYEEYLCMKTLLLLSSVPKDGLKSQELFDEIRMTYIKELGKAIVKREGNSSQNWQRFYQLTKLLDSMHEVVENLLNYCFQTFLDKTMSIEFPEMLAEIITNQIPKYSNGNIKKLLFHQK
Chain of Retinoic acid receptor RXR-alpha (Homo sapiens) (P19793 whole entry, looked up): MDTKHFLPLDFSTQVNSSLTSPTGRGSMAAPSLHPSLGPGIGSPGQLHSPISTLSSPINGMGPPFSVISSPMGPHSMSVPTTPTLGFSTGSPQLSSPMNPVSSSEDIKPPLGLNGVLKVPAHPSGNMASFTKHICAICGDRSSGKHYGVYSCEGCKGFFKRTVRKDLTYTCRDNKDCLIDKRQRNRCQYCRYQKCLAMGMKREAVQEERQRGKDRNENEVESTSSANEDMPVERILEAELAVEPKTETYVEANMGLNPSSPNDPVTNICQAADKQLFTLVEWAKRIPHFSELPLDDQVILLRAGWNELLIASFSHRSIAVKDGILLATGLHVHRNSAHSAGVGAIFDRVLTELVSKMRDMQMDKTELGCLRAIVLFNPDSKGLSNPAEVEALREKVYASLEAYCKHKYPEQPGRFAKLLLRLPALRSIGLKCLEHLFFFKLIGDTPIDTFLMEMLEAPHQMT
Chain of Vitamin D3 receptor (Homo sapiens) (P11473 whole entry, looked up): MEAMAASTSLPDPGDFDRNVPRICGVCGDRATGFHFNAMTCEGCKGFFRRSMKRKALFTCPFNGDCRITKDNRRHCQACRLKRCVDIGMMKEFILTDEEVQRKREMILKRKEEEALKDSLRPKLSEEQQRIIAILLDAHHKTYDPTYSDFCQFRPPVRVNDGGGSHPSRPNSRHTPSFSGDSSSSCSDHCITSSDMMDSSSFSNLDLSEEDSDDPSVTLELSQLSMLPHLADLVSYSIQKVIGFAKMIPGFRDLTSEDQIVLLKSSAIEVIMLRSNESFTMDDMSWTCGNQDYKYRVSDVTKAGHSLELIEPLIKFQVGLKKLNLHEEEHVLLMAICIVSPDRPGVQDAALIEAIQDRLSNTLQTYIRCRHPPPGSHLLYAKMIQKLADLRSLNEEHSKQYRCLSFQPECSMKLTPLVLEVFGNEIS

On to `COC(=O)CSc1cc(N=c2sc(=O)n3n2CCCC3)c(F)cc1Cl`, for which the activation was -2.45% (inactive) in assay [1] and -2.58% (inactive) in assay [7]. For the same compound, the Potency entry in assay [2], in assay [4], in assay [6] and in [9] was “inactive” each time. The outcome in assay [3] and in assay [5] was inactive. Moreover, the results for the max response in assay [8], in assay [10] and in assay [11] were 0.865% (inactive), 8.69% (inactive) and 4.83% (inactive), respectively.
For the compound `CCOc1ccc(NC(=O)OC(C)C)cc1OCC`, the activation is -6.81% (inactive) in assay [1], -0.775% (inactive) in [15], -0.916% (inactive) in [16] and 2.6% (inactive) in [7]. In addition, the Potency result in assay [2], in [4], in [6], in assay [9] and in [17] was “inactive” throughout. Moreover, the max response in assay [12] is -29.8%; in assay [13] it was -3.73%; in assay [14], -21.6% (inactive); in assay [8], 2.76% (inactive); in assay [10], -3.59% (inactive); in [18], 10.3% (inactive). For the same compound, the outcome in assay [3] and in assay [5] was inactive.
In the case of `CCCCC(CC)COC(=O)c1ccc(C(=O)OCC(CC)CCCC)cc1` (centres undefined), the max response in [12] was -1.09%; in assay [19], -8.11%; in [13], -7.23%; in assay [14] it was 5.51% (inactive); in assay [8] it was -1.72% (inactive); in assay [10], -17% (inactive). Also, the max response in [11] is -13.5% (inactive); in assay [18], -0.0794% (inactive). Further, the outcome in assay [3] and in assay [20] was inactive. Further, the Potency entry in assay [4], in [6], in assay [9] and in assay [17] was “inactive” throughout. In addition, the activation in [15] was 0.101% (inactive); in assay [7], -2.7% (inactive).
Regarding `CCCCCCCCCCCCCC(=O)OC`, the activation in assay [1] is -4.01% (inactive); in assay [16] it was 0.501% (inactive); in [7] it was 0.0228% (inactive). Moreover, the Potency entry in [2], in assay [4], in [6], in assay [9] and in assay [17] was “inactive” throughout. Besides, the max response in assay [12] was -19.8%; in assay [19] it was 0.848%; in assay [13], -10%; in [14], -1.05% (inactive); in assay [8], 0.157% (inactive); in assay [10], -15.8% (inactive). Further, the max response in assay [11] is 4.18% (inactive); in assay [18], 2.49% (inactive). Moreover, the result in assay [3] and in [20] was inactive.
Take `CO[Si](CCCNCCN)(OC)OC`: the max response in assay [12] is 40.3%; in [19], 7.5%; in assay [13], -7.95%; in assay [14], 2.04% (inactive); in assay [8], 0.748% (inactive); in assay [10] it was 2.71% (inactive). In addition, the max response in assay [11] was -6.23% (inactive); in assay [18], 4.5% (inactive). Also, the outcome in [3], in assay [5] and in [20] was inactive. In addition, the Potency result in assay [4], in assay [6], in assay [9] and in assay [17] was “inactive” in each case.
For `OCc1cccc(Oc2ccccc2)c1`, the max response in [12] is -2.37%; in [19] it was -8.28%; in assay [13] it was -14.1%; in assay [14], 9.52% (inactive); in assay [8], -0.0897% (inactive); in assay [10] it was 2.09% (inactive). Besides, the max response was 2.32% (inactive) in [11] and -3.09% (inactive) in assay [18]. For the same compound, the outcome in assay [3], in assay [5] and in assay [20] was inactive. For the same compound, the Potency result in assay [6], in [9] and in assay [17] was “inactive” in each case. Also, the activation was -1.52% (inactive) in [15], 2.29% (inactive) in assay [16] and 1.11% (inactive) in assay [7].
